Each structure is given as a SMILES string. Screen size: about 220,000 compounds; about 910 (0.41%) were called active.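 How the source made its calls: active means primary inhibition above the hit cutoff, then over 50% inhibition at one or more dose response concentrations (cut at about 23% in these data, passing the limit was not always enough); inconclusive means conflicting primary data, or primary hits not chosen for dose response; inactive means low primary inhibition, or under 50% at every dose.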 What follows is part of a selection rich in actives, with near analogues and random picks from the rest. Measured potencies and affinities stand elsewhere.

Aminopeptidase N (Plasmodium falciparum (isolate 3D7)), sequence (O96935 whole entry, looked up): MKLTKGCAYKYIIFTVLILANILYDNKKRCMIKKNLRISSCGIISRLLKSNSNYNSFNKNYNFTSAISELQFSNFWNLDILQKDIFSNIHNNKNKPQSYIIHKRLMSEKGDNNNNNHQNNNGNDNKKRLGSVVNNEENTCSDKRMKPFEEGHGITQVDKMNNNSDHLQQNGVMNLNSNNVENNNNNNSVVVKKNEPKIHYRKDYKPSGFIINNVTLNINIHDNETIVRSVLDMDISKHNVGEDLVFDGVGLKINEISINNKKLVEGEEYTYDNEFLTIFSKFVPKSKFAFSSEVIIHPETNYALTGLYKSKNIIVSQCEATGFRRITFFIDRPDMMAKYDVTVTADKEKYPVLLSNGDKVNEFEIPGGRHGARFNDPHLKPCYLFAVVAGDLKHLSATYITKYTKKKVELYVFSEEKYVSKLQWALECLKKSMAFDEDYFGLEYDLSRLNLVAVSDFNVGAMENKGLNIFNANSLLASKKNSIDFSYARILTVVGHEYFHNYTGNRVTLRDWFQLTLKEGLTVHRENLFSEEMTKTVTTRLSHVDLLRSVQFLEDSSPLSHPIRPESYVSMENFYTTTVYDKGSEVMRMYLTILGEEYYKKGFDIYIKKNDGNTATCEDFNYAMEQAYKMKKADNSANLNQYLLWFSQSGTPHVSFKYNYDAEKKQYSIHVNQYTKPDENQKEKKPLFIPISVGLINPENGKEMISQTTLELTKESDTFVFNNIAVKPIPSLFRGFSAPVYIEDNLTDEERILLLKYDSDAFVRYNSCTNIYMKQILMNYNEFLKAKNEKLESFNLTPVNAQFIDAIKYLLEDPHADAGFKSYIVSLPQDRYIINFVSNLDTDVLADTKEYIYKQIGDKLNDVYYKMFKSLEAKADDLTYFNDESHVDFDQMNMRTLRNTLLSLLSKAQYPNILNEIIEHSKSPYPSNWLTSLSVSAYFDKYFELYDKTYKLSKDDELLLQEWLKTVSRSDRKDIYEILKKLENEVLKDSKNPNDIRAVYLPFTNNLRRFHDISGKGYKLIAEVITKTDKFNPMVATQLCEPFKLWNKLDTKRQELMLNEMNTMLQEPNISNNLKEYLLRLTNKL

The assay concerns the target Aminopeptidase N (Plasmodium falciparum (isolate 3D7)) (UniProt O96935). Briefly: malaria alanyl aminopeptidase activity blockers – biochemical, fluorogenic H-Leu-NHMec substrate, 1536-well (AID 1445).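 Further: plate controls were DMSO full reaction for no effect and no enzyme background for full effect.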 The settings on record: recombinant M1AAP, H-Leu-NHMec fluorogenic kinetic assay; at 30 µM, stronger effect = higher value unless noted.
As for `Cc1cc(=O)oc2c(N)c(O)ccc12`, the inhibition (usually the drop in the measured response relative to a control, in per cent) was 8.69% (inactive).
`CC(=O)N1N=C(c2c(-c3ccccc3)c3cc(C)ccc3[nH]c2=O)CC1c1ccco1` (stereo not given): the inhibition is 20% (inactive).
Turning to `COc1cc(/C=N/N2C(=O)CSC2=S)ccc1O`, the inhibition is 20.3% (inactive).
On to `O=C(N/N=C/c1cc(Cl)ccc1O)c1ccc(Br)cc1`, for which the inhibition was 22.2% (inactive).
With `O=C(NCc1cccs1)c1nn2cccnc2c1Cl` the figure was 12.7% (inactive); with `O=C(c1ccc(-c2ccccc2)cc1)C1CCCN(C(=O)Cn2cncn2)C1` (stereo not given), 8.56% (inactive); with `CCN(CC)c1ccc(NC(=O)c2cccnc2)c(C)c1`, 3.17% (inactive).
For the compound `COCCNC(=O)COc1ccccc1Cl`, the inhibition was 17.4% (inactive).
Take `COc1ccc(C2CC(c3c(-c4ccccc4)c4cc(Cl)ccc4[nH]c3=O)=NN2S(C)(=O)=O)cc1OC` (stereo not given): the inhibition is 13.3% (inactive).
Regarding `CCOC(=O)c1[nH]c2ccc(Br)cc2c1NC(=O)CCN1CCOCC1`, the inhibition is 4.62% (inactive).
With `COc1cc(/C=C/C(=O)O)cc(S(=O)(=O)NCc2ccco2)c1OC` the figure was 4.28% (inactive); with `COc1ccccc1NC(=O)CN1CCN(C(=O)c2ccco2)CC1`, 1.53% (inactive).
As to `COc1ccc([N+](=O)[O-])cc1N(CC(O)Cn1nnc2ccccc21)S(=O)(=O)c1ccc(C)cc1` (stereo not given), the inhibition was 23.6% (active).
With `COc1cccc(NC(=O)COc2ccccc2C(N)=O)c1` the figure was -6.65% (inactive); with `CN1CCN(C(=O)CCNC(=O)Cn2ccc3ccccc3c2=O)CC1`, 2.23% (inactive).
Consider `COC(=O)c1c(-c2ccc3ccccc3c2)csc1NC(=O)Cc1ccc(OC)c(OC)c1`, for which the inhibition is -5.43% (inactive).
Consider `COc1cccc(/C=N\NC(=O)Cn2nnc3ccccc32)c1O`, for which the inhibition was 1.18% (inactive).
For the compound `Cc1ccccc1Cn1ccc(NC(=O)c2onc(C)c2Cl)n1`, the inhibition is 2.73% (inactive).
For `O=C(Nc1ccccc1N1CCCC1)c1cccc(Cl)c1Cl`, the inhibition is 5.02% (inactive).
With `CCC(C)Sc1nc2c(c(=O)n1C)SC(C)C2` (stereo not given), the inhibition is 23.5% (active).
On to `O=C(Cc1cccs1)N/N=C/C=C/c1ccccc1[N+](=O)[O-]`, for which the inhibition is 2.54% (inactive).
`COc1ccc(S(=O)(=O)Nc2cc([N+](=O)[O-])ccc2OC)cc1`: the inhibition is 14.5% (inactive).
With `COc1ccc(NC(=O)CSc2nnc(-c3ccccc3C)n2N)cc1` the figure was 3.11% (inactive).
As to `Cc1ccc(NC(=O)CSc2nnc(-c3ccco3)c(-c3ccco3)n2)cc1`, the inhibition is 25% (active).
With `CCOC(=O)COc1ccccc1/C=C\[N+](=O)[O-]`, the inhibition is 11.9% (inactive).
On to `O=C(COC(=O)c1cccc2ccccc12)Nc1ncc(C(F)(F)F)cc1Cl`, for which the inhibition is 1.24% (inactive).
With `CCOC(=O)CNNC(=O)Nc1ccc(Cl)c(Cl)c1` the figure was -5.41% (inactive); with `COc1ccc(/C=C2\CCCC3C2=NN(C(=O)COC(=O)CNC(=O)c2ccccc2)C3c2ccc(OC)cc2)cc1` (stereo not given), 2.31% (inactive); with `Cc1ccc(-n2c(SCc3cn4ccsc4n3)nc3ccccc3c2=O)cc1`, 25.9% (active).
With `O=C(NCc1ccccc1)C1CCCN(S(=O)(=O)c2cccnc2)C1` (stereo not given), the inhibition is 20% (inactive).
For the compound `CCOc1ccccc1N(C(=O)Nc1ccc(Cl)cc1)C1=NCCS1`, the inhibition is -3.04% (inactive).
Turning to `O=c1c(-c2ccc3c(c2)OCCO3)coc2cc(O)cc(O)c12`, the inhibition is 13.2% (inactive).
Regarding `O=C(c1cccc(Oc2c(Cl)cccc2[N+](=O)[O-])c1)N1CCCCC1`, the inhibition was 4.82% (inactive).
As to `Cc1cccc2cc(CN(CCN3CCOCC3)C(=O)NCc3ccccc3)c(=O)[nH]c12`, the inhibition was 11.1% (inactive).
With `O=C(NC(Cc1c[nH]c2ccccc12)C(=O)O)c1ccco1` (stereo not given), the inhibition was 27.5% (active).
For the compound `CCOc1cc(/C=C2/SC(=O)N(CC(=O)N3CCc4ccccc4C3)C2=O)ccc1OCC(=O)O`, the inhibition is 12.8% (inactive).
As to `S=c1[nH]nc(-c2cccnc2)n1/N=C/C=C/c1ccccc1`, the inhibition is 10.4% (inactive).
As to `COc1ccc(N=C2SC(CC(=O)Nc3ccc(F)cc3)C(=O)N2Cc2ccco2)cc1` (stereo not given), the inhibition was 5.55% (inactive).
For `CN(c1ccccc1C(=O)Nc1ccc(F)c(F)c1)S(C)(=O)=O`, the inhibition was 0.14% (inactive).
For `O=C(NC1CCCCC1)N1CCN(C(=O)c2ccco2)CC1`, the inhibition is -0.86% (inactive).
With `c1ccc(Oc2cccc(NC3=NCCC3)c2)cc1` the figure was 29.3% (active); with `CC(C)(CC(=O)O)Cc1nc(-c2ccc(Cl)cc2)no1`, -3.52% (inactive); with `Cc1nc(NCc2ccccc2)sc1C(=O)Nc1ccccc1`, -1.78% (inactive).
`O=C(NNC(=O)c1ccccc1Br)c1ccccc1Cl`: the inhibition was 5.77% (inactive).
In the case of `O=C(Oc1ccc(OC(=O)c2ccco2)c(S(=O)(=O)c2ccc(Cl)cc2)c1)c1ccco1`, the inhibition was 4.36% (inactive).
For `CCCCc1nc(Cl)c(C#N)c2c1CSC(C)(C)C2`, the inhibition is 0.12% (inactive).
Consider `O=c1[nH]c(CN2CCN(c3ccccc3Cl)CC2)nc2ccsc12`, for which the inhibition is 6.37% (inactive).
With `CCNc1nc(Cl)nc(-c2cn(-c3ccccc3)c3ccccc23)n1`, the inhibition was -7.96% (inactive).
For the compound `COc1cc(C2c3c(-c4ccccc4O)n[nH]c3C(=O)N2Cc2ccco2)cc(OC)c1OC` (stereo not given), the inhibition was 3.24% (inactive).
With `CCn1c(C)cc(/C=C2\SC(=O)N(CC(=O)Nc3ccc(C)c(C)c3)C2=O)c1C` the figure was 2.14% (inactive); with `CC(C)NS(=O)(=O)c1ccc(CCC(=O)Nc2ccc3c(c2)OCO3)cc1`, 9.11% (inactive); with `CSc1cccc(NC(=S)N2CCC(N(C)C3CCCCCC3)CC2)c1`, 5.52% (inactive).
As for `O=C(CSc1nc2nc(-c3cccs3)cc(C(F)(F)F)c2c(=O)[nH]1)Nc1ccc(F)c(F)c1`, the inhibition is 12.9% (inactive).
Turning to `COc1cc(C2c3c(-c4cc(C)cc(C)c4O)n[nH]c3C(=O)N2CCCO)cc(OC)c1OC` (stereo not given), the inhibition was 28.3% (active).
On to `COc1ccc(Oc2c(C)oc3c(CN(C)C)c(O)ccc3c2=O)cc1`, for which the inhibition was 2.59% (inactive).
Turning to `COc1ccc2[nH]cc(CCN=C3SCC(=O)N3C)c2c1`, the inhibition is -3.56% (inactive).
Take `O=C(N/N=C\c1ccc([N+](=O)[O-])o1)C1COc2ccccc2O1` (stereo not given): the inhibition was 15.2% (inactive).
Regarding `O=C(NNC(=O)c1ccccc1Cl)c1ccccc1Cl`, the inhibition was -3.69% (inactive).
Regarding `CCOc1ccc(NC(=O)c2ccccc2NC(=O)CN(C)CC(=O)Nc2ccc(C)cc2)cc1`, the inhibition was 1.3% (inactive).
With `COc1ccc(S(=O)(=O)Nc2cc(Cl)ccc2OC)cc1`, the inhibition was 4.45% (inactive).
Turning to `Cc1ccc(CNC(=O)CSc2nc3ccsc3c(=O)n2Cc2ccccn2)cc1`, the inhibition is 15.8% (inactive).
For `COc1ccc(C2OC(=O)C(C)(C)C(=O)C2(C)C)cc1OC` (stereo not given), the inhibition was -0.38% (inactive).
In the case of `CCCc1cc(=O)oc2cc(C)cc(OCc3nn[nH]n3)c12`, the inhibition is 17.7% (inactive).
On to `Clc1cccc(-c2ccc(CNCCCN3CCOCC3)o2)c1`, for which the inhibition is 2.45% (inactive).
For `O=S(=O)(Nc1nc2ccccc2nc1Cl)c1ccc2c(c1)OCCO2`, the inhibition is 15.8% (inactive).
Turning to `O=C(CSc1nnc(Nc2ccccc2)s1)NCCN1C(=O)CSC1=O`, the inhibition was 0.85% (inactive).
Consider `Cc1ccc(C(=O)Nc2nc(=O)n(C(=O)C3CC3)s2)cc1`, for which the inhibition is 4.6% (inactive).
`COc1cccc(N2CCN(CC(=O)Nc3nnc(-c4ccccc4)s3)CC2)c1`: the inhibition is -5.75% (inactive).
As to `O=C1CCCc2oc3c(cc(NS(=O)(=O)c4ccc5c6c(cccc46)C(=O)N5)c4ccccc43)c21`, the inhibition was 3.6% (inactive).
Regarding `CCOc1ccc(C(=O)NC(=S)Nc2cccnc2)cc1[N+](=O)[O-]`, the inhibition is 6.68% (inactive).
On to `CCN1C(=O)C2(C(C#N)=C(N)Oc3n[nH]c(-c4ccccc4)c32)c2ccccc21` (stereo not given), for which the inhibition is -4.58% (inactive).
With `CC(=O)NN1C(=O)c2ccccc2NC1c1ccoc1` (stereo not given), the inhibition is 4.92% (inactive).
With `O=C(Nc1ccc2oc(-c3ccccc3)nc2c1)c1ccccc1F`, the inhibition is 4.36% (inactive).
`O=C(CSc1nc2c(c(=O)[nH]1)CCCC2)Nc1ccc(Cl)cc1F`: the inhibition was -2.08% (inactive).
With `COc1ccc(/C=C2/S/C(=N/S(=O)(=O)Cc3ccccc3)NC2=O)cc1OC` the figure was 12.7% (inactive); with `Cc1onc(-c2ccccc2)c1NC(=O)Nc1c(-c2ccccc2)noc1C`, 5.84% (inactive).
For `COc1cc(/C=C/C(=O)O)ccc1OCc1cnc(Cl)s1`, the inhibition was 0.41% (inactive).
`O=C1CCC(=O)N1N1C(=O)C2C3c4ccccc4C(c4ccccc43)C2C1=O` (stereo not given): the inhibition is 0.65% (inactive).
For `CCC(CC)C(=O)OCC(=O)Nc1ccc(S(=O)(=O)N2CCOCC2)cc1OC`, the inhibition is -0.13% (inactive).
As for `CCc1ccc(OCC(=O)NC(NC(=S)Nc2ccc(C)cc2C)C(Cl)(Cl)Cl)cc1` (stereo not given), the inhibition is 1.79% (inactive).
On to `COc1ccc(C(=O)C(/C=N/O)=N/Nc2ccc(F)cc2)cc1`, for which the inhibition was 4.27% (inactive).
Consider `O=[N+]([O-])c1ccc(S(=O)(=O)Nc2nc3ccccc3nc2Nc2ccccc2)cc1`, for which the inhibition was 2.42% (inactive).
`CCOc1cc(C2C3=C(CCCC3=O)N(C)C3=C2C(=O)CCC3)cc(Cl)c1O`: the inhibition is 18.7% (inactive).
Regarding `O=C(CN1CCC(NC(=O)c2ccc(Br)cc2)CC1)NCc1cccs1`, the inhibition was 17.5% (inactive).
For the compound `COCCNc1oc(-c2ccccc2Cl)nc1C#N`, the inhibition was 10.4% (inactive).
In the case of `N#CCCN1CCN(C(=S)c2ccc(-c3ccc(Cl)c(Cl)c3)o2)CC1`, the inhibition was 7.98% (inactive).
On to `O=C(O)c1ccc2c(c1)C1C=CCC1C(c1ccncc1)N2` (stereo not given), for which the inhibition is 9.23% (inactive).
For the compound `O=C(CNC(=O)c1ccncc1)N/N=C/c1ccc(Br)cc1`, the inhibition is 7.31% (inactive).
On to `Cc1ccc2cc(CN(Cc3ccco3)S(=O)(=O)c3c(C)ccc4nsnc34)c(=O)[nH]c2c1`, for which the inhibition was 8.06% (inactive).
As for `O=C(NCCc1nc2ccccc2[nH]1)c1ccco1`, the inhibition is -3.58% (inactive).
In the case of `CSc1ncc(Cl)c(C(=O)Nc2ccc(NC(C)=O)cc2)n1`, the inhibition is 1.65% (inactive).
`O=C(COc1ncnc2ccccc12)NCCc1ccccc1`: the inhibition is 1.63% (inactive).
Turning to `COc1ccc(S(=O)(=O)n2nc(OC(=O)c3cccs3)cc2NC(=O)c2cccs2)cc1`, the inhibition is 3.59% (inactive).
With `O=C(CCCC(=O)N(CC(=O)NC1CCCC1)Cc1ccc2c(c1)OCO2)Nc1ccccn1` the figure was 8.73% (inactive).
For the compound `Cc1oc(C)c2c(=O)ccc3c(c12)OC(N)=C(C#N)C3c1ccc(F)cc1` (stereo not given), the inhibition is 3.21% (inactive).

(Values after PubChem BioAssay AID1445 (SRMLSC, 2008).)
